Experimental data reported in PubChem BioAssay (NCI).
The panel holds about 79,000 compounds, 15% with a hit somewhere; the sample as a whole holds those more often. Unmarked numbers belong to inactive results. Active and inactive are the calls of the source. Cut-off read from the data, not from the text of the source: active = growth inhibition above about 70%; inactive = the rest.

Columns and labels:
[1] = NCI Yeast Anticancer Drug Screen. Data for the rad50 strain (AID 155);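 note: 0% = growth of vehicle-only cultures of the same strain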; conditions: S. cerevisiae rad50 strain growth inhibition; at 50.0 µM; hits give high values
Method in brief: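 Compounds were tested on a yeast strain with an engineered DNA damage repair alteration; the reported value is growth inhibition normalised to vehicle treatment.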

[2] = NCI Yeast Anticancer Drug Screen. Data for the mec2-1 strain (AID 157); conditions: S. cerevisiae mec2-1 strain, at 50.0 µM, hits give high values
Method in brief: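 Strain: mec2-1 (DNA repair/cell cycle alteration). Compound exposure, then growth measured; inhibition expressed relative to vehicle.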

[3] = NCI Yeast Anticancer Drug Screen. Data for the sgs1 mgt1 strain (AID 161);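 note: 0% = growth of cultures given vehicle only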; conditions: S. cerevisiae sgs1 mgt1 strain, at 50.0 µM, hits give high values
Method in brief: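 Inhibition of yeast growth, normalised to vehicle-treated controls, is reported for a strain bearing genetic alterations in DNA damage repair.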

[4] = NCI Yeast Anticancer Drug Screen. Data for the cln2 rad14 strain (AID 165);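 note: 0% = growth equal to vehicle treated cultures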; conditions: S. cerevisiae cln2 rad14 strain, at 50.0 µM, hits give high values
Method in brief: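 Compounds are applied to the cln2 rad14 yeast strain, and growth is then compared with that of vehicle-treated cultures to give inhibition.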

[5] = NCI Yeast Anticancer Drug Screen. Data for the bub3 strain (AID 167); conditions: S. cerevisiae bub3 mutant strain, at 50.0 µM, hits give high values
Method in brief: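 Growth of a checkpoint-deficient yeast mutant is measured after compound exposure. Values represent inhibition relative to vehicle.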

[6] = NCI Yeast Anticancer Drug Screen. Data for the mlh1 rad18 strain (AID 175); conditions: S. cerevisiae mlh1 rad18 strain growth inhibition; at 50.0 µM; hits give high values
Method in brief: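 Read-out is yeast growth inhibition, calculated against vehicle-only controls. The compound was applied to a strain engineered with DNA damage repair alterations.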

Row | Structure (SMILES) | growth inhibition [1] | growth inhibition [2] | growth inhibition [3] | growth inhibition [4] | growth inhibition [5] | growth inhibition [6]
1 | NCC(=O)NC1CCCCC1 | 30.6% | 1.85% | -8.45% | 25.4% | -3.65% | 5.3%
2 | C[n+]1nnn(/N=C\c2ccccc2)c1N | -3.55% | 11.8% | 10.1% | -0.95% | 8.75% | 11.6%
3 | CC(=O)SC1CC2CCC1C2 (stereo unspecified) | 0.75% | -18.2% | -17.4% | 9.95% | -19.7% | 15.7%
4 | CCOC(=O)CN1CCC(C(=O)OCC)CC1 | 7.75% | -27% | 20.6% | 12.9% | -3.05% | 20.8%
5 | COc1ccc(Cl)cc1NC(=O)O/N=C(\Cl)C(C)C | -3.65% | 7.55% | 10.9% | 16.2% | 24.9% | -74.3%
6 | C/C=C(/C(=O)NC(N)=O)C(C)C | -3.65% | 3.15% | -20.1% | -48.3% | -2.55% | -2.85%
7 | NNc1ncnc2cccc(Cl)c12 | 7.95% | 27.2% | 18.6% | -24.7% | 1.8% | 11.9%
8 | CCCCCCCCOC(=O)CO | 23.8% | -30.1% | 17.8% | 5.35% | 3.1% | 12.3%
9 | CC(=O)Nc1ccc2c(c1)C(N1CCCCC1)c1ccccc1-2 (stereo unspecified) | -42.2% | -17.8% | 4.2% | -40.1% | -2.6% | -5.4%
10 | CC(=O)c1ccc(N=NN(C)C)cc1 | 0.2% | 1% | -2.65% | -18.4% | -21.9% | -15.6%
11 | Cc1ccc(NC(=S)N2CCCC2)cc1 | 5.9% | -12.9% | -18.8% | -94.2% | -13.4% | -0.7%
12 | CC(=O)Oc1cccc(/C=C/C(=O)O)c1 | 19% | 29.3% | 22.9% | 3.75% | 39.6% | 18.9%
13 | N#CCCNCCNCCC#N | -30.8% | -2.25% | -18.1% | -68.2% | -26.1% | -26.4%
14 | O=C1C(Cl)C(c2cccc(O)c2)N1n1cnc2ccccc2c1=O (stereo unspecified) | -25.1% | -4.15% | -7.5% | -8% | -19.4% | -0.95%
15 | O=C(/C=N/O)Nc1ccccc1 | 10.8% | 7.25% | -0.15% | 7.9% | 7.25% | -9.35%
16 | COC(=O)C1C(O)CCC2CN3CCc4c([nH]c5cccc(OC)c45)C3CC21 (stereo unspecified) | -3.7% | -14.8% | 14.3% | 7.85% | 2% | -78.7%
17 | Cc1ccc(NC(=O)OCC2CC3C=CC2C3)cc1 (stereo unspecified) | 95.5% (active) | 98.8% (active) | 99% (active) | 96.3% (active) | 95.2% (active) | 97.7% (active)
18 | CC(N)CCC(=O)O (stereo unspecified) | -16.1% | -27.4% | -15.7% | -27.2% | -32.1% | -31%

Row | Structure (SMILES) | growth inhibition [1] | growth inhibition [2] | growth inhibition [3] | growth inhibition [4] | growth inhibition [5] | growth inhibition [6]
19 | O=C(CCC(=O)OCCCl)OCCCl | -3.4% | -18.9% | -5.6% | -7.75% | 9.05% | -7.45%
20 | NC(=O)Nc1ccc2[nH]c(=O)c3ccccc3c2c1 | 7.4% | -3.35% | 17.2% | 0.6% | -7.15% | 1.45%
21 | COc1ccc2c(c1OC)C1=NCCc3cc4c(cc3C1(OC)C2=O)OCO4 (stereo unspecified) | -7.15% | 0.75% | 7.05% | 16.8% | 13.7% | -1.2%
22 | O=C(Nc1ccc(C2=NCCN2)c(O)c1)c1ccc(C(=O)Nc2ccc(C3=NCCN3)c(O)c2)cc1 | 32.6% | 3.95% | 23.2% | 36.2% | 7.5% | 28.6%
23 | O=c1/c(=C/c2ccco2)sc2nc3ccccc3n12 | 15.8% | 5.35% | 14.5% | 29.8% | 30.1% | 20.4%
24 | CCCC(=O)Nc1cccc(C(F)(F)F)c1 | 7.65% | 19.6% | -11.4% | 22.5% | 26.9% | 28.6%
25 | Cc1c(C(=O)OCCCl)c(=O)n(-c2ccccc2)n1C | -43.4% | -56.2% | 4.7% | 19.6% | -33.5% | -0.55%
26 | CC1=CC(=O)c2cccc(NC3=NCCO3)c21 | -31.3% | -20.8% | -2.95% | -28.9% | -2% | -29.2%
27 | CCC(=O)Oc1cc(C(C)(C)C)c(OC(=O)CC)cc1C(C)(C)C | 3.45% | -13.9% | 10.6% | 12.3% | 10.9% | 35.4%
28 | FC1(F)C(F)(F)C(F)(F)C2(F)C(F)(F)C(F)(F)C(F)(F)C(F)(F)C2(F)C1(F)F (stereo unspecified) | -25.2% | -21.2% | -17.7% | 7.25% | -0.8% | -8.5%
29 | CC(=O)Nc1ccc(OC(C)=O)cc1 | 14.4% | -0.85% | 3.55% | 20.5% | 2.7% | 24.4%
30 | N/N=C/c1ccc2ccccc2n1 | -14.4% | -12.6% | -17.4% | -1.75% | 12.6% | -19.6%
31 | O=C1Nc2ccccc2/C1=N/N=P(c1ccccc1)(c1ccccc1)c1ccccc1 | -10.2% | 0.35% | 10.1% | 2.4% | -5.8% | -5.15%
32 | S=c1nc[nH]c2nc[nH]c12 | -18% | 0.25% | -6.75% | -66.5% | 10.8% | 20.1%
33 | CC(=O)c1cc(C(C)=O)c2cc(C)cc(O)c2c1O | 15.7% | -13.9% | 8.45% | 1.9% | 13.9% | -9.7%
34 | Cc1ccc(C(O)(c2ccc(C)cc2)C2CCCCC2=C(c2ccccc2)c2ccccc2)cc1 (stereo unspecified) | 10.8% | 3.45% | -14.2% | -7.35% | -0.25% | 15.2%
35 | COC(=O)/C=C/c1ccc(OC(C)=O)c(OC)c1 | -1.9% | 3.55% | -13.6% | -19.1% | 16.6% | -4.9%
36 | CCCN(Cc1ccccc1)CC(O)c1ccc(Cl)cc1 (stereo unspecified) | 0.95% | 3.5% | 32.2% | 2.95% | 32.9% | 20.1%
